FadD28 binding – inhibitors of FadD28 bisubstrate probe binding, primary screen, biochemical, fluorescence polarization, single point; Mycobacterium tuberculosis FadD28 fatty-acid-AMP ligase; inhibition, % at 12.5 µM; 0.22% of 360,000 active; AID 588549, 2011; in the data active means inhibition above about 8.5%, passing the limit was not always enough
Y pestis TopoI – Yersinia pestis topoisomerase I inhibitors, primary screen, biochemical, cleavage product accumulation, plate reader, single point; DNA topoisomerase I (Yersinia pestis CO92); Y. pestis Topo-I cleavage product accumulation; activity, % at 10 µM; 0.064% of 360,000 active; AID 504884, 2011; in the data active means activity above about 50%, passing the limit was not always enough
PrP UTR inh – inhibition of PrP 5' UTR reporter expression; inhibition, % (no concentration beside the values); cell-based PrP 5' UTR mRNA reporter, plate reader; 0.35% of 340,000 active; in the data active means inhibition above about 52%; further: 0 = median of the neutral control wells
TcdB inh – TcdB glycohydrolase inhibitors, primary screen, biochemical, single point, plate reader | Toxin B (Clostridioides difficile), P18177 | TcdB glycohydrolase enzymatic assay | inhibition, % at 9.99 µM | 0.24% of 350,000 active | AID 652162, 2013; in the data active means inhibition above about 10%
Target sequence (P18177 whole entry, looked up): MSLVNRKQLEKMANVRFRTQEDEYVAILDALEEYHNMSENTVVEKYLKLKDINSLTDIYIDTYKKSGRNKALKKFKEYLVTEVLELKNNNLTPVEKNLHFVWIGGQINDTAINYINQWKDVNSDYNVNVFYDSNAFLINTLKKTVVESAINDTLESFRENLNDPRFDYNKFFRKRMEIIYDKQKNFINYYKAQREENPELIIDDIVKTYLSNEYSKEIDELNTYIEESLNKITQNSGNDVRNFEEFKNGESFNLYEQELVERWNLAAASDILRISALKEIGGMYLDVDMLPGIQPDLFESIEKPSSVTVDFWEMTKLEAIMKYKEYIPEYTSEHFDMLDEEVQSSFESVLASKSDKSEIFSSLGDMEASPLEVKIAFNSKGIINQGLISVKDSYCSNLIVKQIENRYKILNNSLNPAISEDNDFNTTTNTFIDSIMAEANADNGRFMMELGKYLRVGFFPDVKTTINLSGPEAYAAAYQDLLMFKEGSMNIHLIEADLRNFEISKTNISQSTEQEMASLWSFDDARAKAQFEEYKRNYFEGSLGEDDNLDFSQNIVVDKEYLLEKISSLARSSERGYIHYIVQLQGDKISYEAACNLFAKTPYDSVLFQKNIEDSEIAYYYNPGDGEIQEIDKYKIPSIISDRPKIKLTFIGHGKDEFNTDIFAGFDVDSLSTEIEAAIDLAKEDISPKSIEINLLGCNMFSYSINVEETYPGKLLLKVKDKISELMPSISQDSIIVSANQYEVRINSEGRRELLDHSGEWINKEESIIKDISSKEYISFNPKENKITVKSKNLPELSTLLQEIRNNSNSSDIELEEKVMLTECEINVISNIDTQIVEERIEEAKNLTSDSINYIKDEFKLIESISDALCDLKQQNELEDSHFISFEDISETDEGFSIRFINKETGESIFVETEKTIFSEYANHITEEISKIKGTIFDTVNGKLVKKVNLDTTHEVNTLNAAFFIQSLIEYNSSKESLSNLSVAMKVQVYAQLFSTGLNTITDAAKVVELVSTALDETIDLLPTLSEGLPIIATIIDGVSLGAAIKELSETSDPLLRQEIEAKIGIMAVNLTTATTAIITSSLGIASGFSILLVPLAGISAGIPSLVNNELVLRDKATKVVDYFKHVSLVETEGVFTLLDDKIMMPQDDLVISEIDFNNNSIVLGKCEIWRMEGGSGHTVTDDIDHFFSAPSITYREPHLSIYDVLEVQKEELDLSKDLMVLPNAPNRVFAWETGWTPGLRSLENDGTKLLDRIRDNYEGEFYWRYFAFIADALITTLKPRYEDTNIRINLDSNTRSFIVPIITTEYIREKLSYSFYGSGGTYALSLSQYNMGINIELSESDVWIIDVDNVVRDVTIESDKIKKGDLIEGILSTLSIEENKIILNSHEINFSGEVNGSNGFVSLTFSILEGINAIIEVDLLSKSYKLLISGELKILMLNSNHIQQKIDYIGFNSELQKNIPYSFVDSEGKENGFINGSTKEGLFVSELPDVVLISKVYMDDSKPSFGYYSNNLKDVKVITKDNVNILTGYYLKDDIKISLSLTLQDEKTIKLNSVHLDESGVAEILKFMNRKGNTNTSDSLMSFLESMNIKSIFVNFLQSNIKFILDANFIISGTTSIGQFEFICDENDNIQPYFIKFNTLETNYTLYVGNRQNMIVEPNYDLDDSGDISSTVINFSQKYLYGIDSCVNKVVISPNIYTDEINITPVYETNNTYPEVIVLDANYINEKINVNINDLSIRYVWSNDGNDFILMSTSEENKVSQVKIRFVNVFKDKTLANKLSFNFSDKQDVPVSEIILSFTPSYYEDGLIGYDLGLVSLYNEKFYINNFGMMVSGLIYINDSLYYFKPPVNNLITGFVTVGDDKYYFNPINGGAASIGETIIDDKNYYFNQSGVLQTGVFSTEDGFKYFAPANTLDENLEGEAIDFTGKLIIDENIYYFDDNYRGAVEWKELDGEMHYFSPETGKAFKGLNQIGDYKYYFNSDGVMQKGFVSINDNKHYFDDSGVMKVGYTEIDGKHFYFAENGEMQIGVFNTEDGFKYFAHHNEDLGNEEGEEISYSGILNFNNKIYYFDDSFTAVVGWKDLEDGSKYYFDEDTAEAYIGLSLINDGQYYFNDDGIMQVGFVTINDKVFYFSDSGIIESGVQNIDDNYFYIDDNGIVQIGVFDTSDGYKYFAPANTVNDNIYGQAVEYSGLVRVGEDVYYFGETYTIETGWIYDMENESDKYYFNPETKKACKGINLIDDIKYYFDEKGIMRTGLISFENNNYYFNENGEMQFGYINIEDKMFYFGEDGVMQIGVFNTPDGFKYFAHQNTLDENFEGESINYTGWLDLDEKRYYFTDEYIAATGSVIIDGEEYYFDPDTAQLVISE
Mtb BioA inh – M. tuberculosis BioA enzyme inhibitors, primary screen, biochemical, plate reader, single point, HTS; purified M. tuberculosis BioA enzyme; inhibition, % at 9.99 µM; 0.096% of 360,000 active; AID 602481, 2012; in the data active means inhibition above about 40%
PfHsp40 yeast – rescue of yeast from PfHsp40 toxicity, primary screen, S. cerevisiae, ATP luminescence; 0.68% of 340,000 active; S. cerevisiae expressing PfHsp40, growth rescue; growth rescue, % at 12.5 µM; AID 504582, 2011; in the data active means growth rescue above about 28%, passing the limit was not always enough;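 further: yeast W303a lacking pdr1 and pdr3 grown in galactose medium; growth measured after three days at 30 °C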
Active calls of the source: *. A selection: hits, their analogues and other compounds. The true share with any hit is near 1.2%.

What do the screens show for `CCCCCCCCCCOC(=O)Cn1c(COc2ccccc2OC)[n+](C)c2ccccc21`?
FadD28 binding: -25.1; Y pestis TopoI: 0.6; PrP UTR inh: -17.4; TcdB inh: 4.2; Mtb BioA inh: 15.7; PfHsp40 yeast: 316.3*

How did O=[N+]([O-])c1cccc(/C=N/n2c(C3CCCCC3)n[nH]c2=S)c1 do in these assays?
FadD28 binding: 18.5*; Y pestis TopoI: -0.9; PrP UTR inh: -0.2; TcdB inh: 1.6; PfHsp40 yeast: 0.0

How did O=C(O)C1Nc2c(O)cc(Cl)c([N+](=O)[O-])c2C2C=CCC12 (stereo not given) do in these assays?
FadD28 binding: 59.2*; Y pestis TopoI: -44.7; PrP UTR inh: -24.7; TcdB inh: -1.0; PfHsp40 yeast: -0.5

What do the screens show for `O=C(C[C@H]1CC[C@@H]2[C@H](COC[C@@H](O)CN2C(=O)Nc2ccc(Cl)c(Cl)c2)O1)NCc1ccncc1`?
TcdB inh: 18.1*; Mtb BioA inh: 4.9

Results for S=c1[nH]nc(NC2CCCCC2)s1 ?
FadD28 binding: -2.8; Y pestis TopoI: -10.7; TcdB inh: 18.4*; Mtb BioA inh: -0.5

What do the screens show for `CC=Cc1ccc2n(c1=O)C[C@H]1[C@H](CO)[C@@H](C(=O)N3CCN(C)CC3)N(Cc3ccccc3OC)[C@@H]21` (mixture of isomers)?
Mtb BioA inh: -1.2

Results for CN(C)CCCOC(=O)C1c2ccccc2Oc2ccccc21 ?
FadD28 binding: -4.0; Y pestis TopoI: -5.4; PrP UTR inh: -13.7; Mtb BioA inh: -0.6; PfHsp40 yeast: 43.6*

What do the screens show for `S=c1nc(-c2ccccc2)[nH]c2ccc(Br)cc12`?
FadD28 binding: -1.6; Y pestis TopoI: 3.1; PrP UTR inh: -18.3; TcdB inh: 0.4; PfHsp40 yeast: -1.9

What do the screens show for `CCCCCCC[C@@H](C/C=C/CCC(=O)N(C)C/C(=C/Cl)C/C(=C\C(=O)N1CC(OC)=CC1=O)OC)OC`?
FadD28 binding: -1.5; Y pestis TopoI: 33.5; PrP UTR inh: -174.8; TcdB inh: -0.6; Mtb BioA inh: -0.2; PfHsp40 yeast: 36.5*

How did O=C(C[C@@H]1CC[C@H](NC(=O)c2ccccc2)[C@H](CO)O1)NCc1ccncn1 do in these assays?
TcdB inh: 0.5; Mtb BioA inh: 1.7

How did CC1CC(C)CN(C(=O)c2cccc(S(=O)(=O)Nc3cc(C(F)(F)F)ccc3Cl)c2)C1 (stereo not given) do in these assays?
FadD28 binding: -6.1; Y pestis TopoI: 12.5; PrP UTR inh: -13.8; TcdB inh: -1.5; PfHsp40 yeast: 224.6*

Results for O=C(Cc1ccc(Cl)cc1)NCCCn1ccnc1 ?
FadD28 binding: -3.3; Y pestis TopoI: -8.4; PrP UTR inh: -26.8; Mtb BioA inh: 0.4; PfHsp40 yeast: -0.8

How did COc1ccc(S(=O)(=O)Nc2cccc3c2O[C@@H](CN(C)C(=O)Nc2ccc(F)cc2)[C@@H](C)CN([C@@H](C)CO)C3=O)cc1 do in these assays?
TcdB inh: -1.0; Mtb BioA inh: -0.4

What do the screens show for `C[C@H]1CN([C@@H](C)CO)C(=O)Cc2cc(NS(=O)(=O)c3cn(C)cn3)ccc2O[C@@H]1CN(C)CC1CCCCC1`?
TcdB inh: -0.4; Mtb BioA inh: 1.4

What do the screens show for `COc1ccc(Oc2coc3cc(OC(=O)/C=C/c4ccccc4)ccc3c2=O)cc1`?
FadD28 binding: -3.0; Y pestis TopoI: 8.2; PrP UTR inh: -9.6; TcdB inh: 0.1; Mtb BioA inh: -0.5; PfHsp40 yeast: 95.0*

What do the screens show for `CO[C@@H]1CN(C)C(=O)c2cc(NC(=O)c3nc4ccccc4s3)ccc2OC[C@@H](C)N(Cc2ccccc2)C[C@H]1C`?
TcdB inh: 0.3; Mtb BioA inh: -0.9

Results for Cn1c(=O)cc(OCC(=O)N2CCN(c3cccc(C(F)(F)F)c3)CC2)c2ccccc21 ?
FadD28 binding: -1.0; Y pestis TopoI: 12.2; PrP UTR inh: 5.7; Mtb BioA inh: -0.5; PfHsp40 yeast: 47.5*

What do the screens show for `Cc1ccc(S(=O)(=O)N(C)C[C@H]2Oc3cc(C#Cc4ccccc4)ccc3S(=O)(=O)N([C@@H](C)CO)C[C@H]2C)cc1`?
TcdB inh: -0.3; Mtb BioA inh: -2.4

Results for O=C(Nc1ccc(Cl)c(Cl)c1)C1CC(=O)N(c2ccc(Br)cc2)C1 (stereo not given) ?
FadD28 binding: -7.5; Y pestis TopoI: -5.0; PrP UTR inh: -3.4; Mtb BioA inh: 1.1; PfHsp40 yeast: 31.2*

What do the screens show for `O=CN(c1ccccc1)c1ccc2ccccc2c1`?
FadD28 binding: -0.9; Y pestis TopoI: 11.7; PrP UTR inh: -5.9; TcdB inh: 13.0*; PfHsp40 yeast: 1.6

Results for COc1ccc2c3c([nH]c2c1)[C@H](CO)N(S(C)(=O)=O)CC31CN(C(=O)Nc2ccccc2)C1 ?
TcdB inh: 0.2

What do the screens show for `Cn1c(SCC(=O)NCc2cccs2)nnc1-c1ccncc1`?
FadD28 binding: -3.2; Y pestis TopoI: 55.6*; PrP UTR inh: -7.6; Mtb BioA inh: -0.6; PfHsp40 yeast: -1.5

Results for O=C(C(Sc1ccccc1)c1ccccc1)N1CCN(c2ccccc2F)CC1 (stereo not given) ?
FadD28 binding: -0.2; Y pestis TopoI: 54.6*; PrP UTR inh: 2.7; Mtb BioA inh: -1.1; PfHsp40 yeast: 5.5

How did Cc1cc(NC(=O)CCCN2C(=O)c3cccc4cccc(c34)C2=O)no1 do in these assays?
FadD28 binding: -1.4; Y pestis TopoI: -0.3; PrP UTR inh: -10.0; TcdB inh: 11.1*; PfHsp40 yeast: -0.5

How did Oc1c(Br)cc(-c2ccccc2)cc1Br do in these assays?
FadD28 binding: 4.0; Y pestis TopoI: 1.3; PrP UTR inh: -20.5; TcdB inh: 2.9; Mtb BioA inh: 0.7; PfHsp40 yeast: 579.5*

How did CC(Cc1cccs1)NC(=O)Nc1ccc(Cl)cc1 (stereo not given) do in these assays?
FadD28 binding: -1.7; Y pestis TopoI: 18.0; PrP UTR inh: -55.9; TcdB inh: 0.7; Mtb BioA inh: 0.8; PfHsp40 yeast: 0.5

Results for COc1ccc(N(C(=O)c2ccncc2)S(=O)(=O)c2ccc(F)cc2)cc1 ?
FadD28 binding: -0.4; Y pestis TopoI: 2.4; PrP UTR inh: -5.7; TcdB inh: 1.4; Mtb BioA inh: -1.9; PfHsp40 yeast: 435.8*

What do the screens show for `O=C(C[C@@H]1C=C[C@@H](NC(=O)c2ccncc2)[C@@H](CO)O1)NCCc1ccncc1`?
TcdB inh: 0.0; Mtb BioA inh: 2.5

Results for COC(=O)c1ccccc1-c1ccc(/C=N/NC(=O)c2cc3ccccc3o2)o1 ?
FadD28 binding: -12.6; Y pestis TopoI: 2.7; PrP UTR inh: -16.7; PfHsp40 yeast: 7.1

Assay outcomes: PubChem BioAssay, Broad Institute
